From PubChem
S1P2 agonist: activates the human S1P2 receptor; O95136; 0.46% of 97,000 active; S1P2-expressing cell line, agonist reporter read-out; activation, % at 4.5 µM; in the data active = activation above about 16%;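 note: 0% = vehicle low control and 100% = maximal reference agonist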
GALR2 agonist: agonists of human galanin receptor 2 (GALR2). O43603. GALR2-expressing cells, agonist activation read-out. activation, % (test concentration not listed). 0.48% of 140,000 active; in the data active = activation above about 5%, passing the limit was not always enough;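 note: 0% = vehicle buffer wells and 100% = reference agonist at full effect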
Target sequence (O43603 whole entry, looked up): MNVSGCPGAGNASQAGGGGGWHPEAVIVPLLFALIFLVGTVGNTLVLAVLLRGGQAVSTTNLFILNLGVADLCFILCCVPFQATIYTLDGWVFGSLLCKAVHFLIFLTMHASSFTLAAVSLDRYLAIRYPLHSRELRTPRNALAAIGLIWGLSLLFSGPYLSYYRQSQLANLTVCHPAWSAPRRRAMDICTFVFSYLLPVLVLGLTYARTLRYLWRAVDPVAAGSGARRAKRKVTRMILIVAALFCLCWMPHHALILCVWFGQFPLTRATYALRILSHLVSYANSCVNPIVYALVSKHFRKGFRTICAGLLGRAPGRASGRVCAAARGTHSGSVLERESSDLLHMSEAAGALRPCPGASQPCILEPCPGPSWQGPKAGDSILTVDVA
S1P2 antag: S1P2 (human) receptor antagonism; 0.21% of 97,000 active; inhibition, % at 5 µM; O95136; AID 736; cell-based S1P2 antagonist assay, inhibition at 5 uM; in the data active = inhibition above about 45%;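 note: CRE beta-lactamase reporter cells expressing human S1P2 stimulated with S1P; 0% = agonist at EC80 alone and 100% = agonist plus reference antagonist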
GALR2 blocker: GALR2 (human) receptor antagonism; GALR2-expressing cells, antagonist mode; inhibition, % at 4 µM; 0.39% of 140,000 active; AID 828;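 note: cells stimulated with galanin 1-16 at roughly its EC80; 0% = agonist challenge control and 100% = basal control without agonist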
GALR2 ant conf: GALR2 (human) antagonism confirmed; shares compounds with GALR2 blocker; GALR2-expressing cells, antagonist mode, inhibition; inhibition, % at 4 µM; 60% of 480 active; AID 866;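 note: cells stimulated with galanin at about its EC80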
BLA inh counter: inhibits beta-lactamase reporter in GALR2 antagonist counterscreen. shares compounds with GALR2 blocker. CHO NFAT-BLA reporter, beta-lactamase FRET, thapsigargin-stimulated. inhibition, % at 4.2 µM. 36% of 480 active;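 active = inhibition above the mean inhibition across tested compounds plus 3 SD, cut at about 27% in these data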;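 note: 0% = 500 nM thapsigargin stimulated wells and 100% = unstimulated BSA only wells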
* = called active by the depositor; nt = no result given. The list is not random: actives were taken first. Their share in the collection is about 1.2%. Cut-off read from the data, not from the text of the source, unless noted: active = inhibition above about 27%; inactive = the rest.

SMILES	S1P2 agonist	GALR2 agonist	S1P2 antag	GALR2 blocker	GALR2 ant conf	BLA inh counter
CC(C)(C)NC(=O)C(=O)NCCC1=CCCCC1	nt	-1.0	nt	8.6	nt	nt
O=C(CCn1c(=S)[nH]c2cc3c(cc2c1=O)OCO3)N1CCc2ccccc2C1	-2.5	-2.0	-2.9	-6.1	nt	nt
C/C(=N\Nc1ccc([N+](=O)[O-])cc1)c1cccc(N)c1	-8.0	-1.9	14.1	30.2*	30.7*	16.0
CC(=O)Nc1ccccc1OCC(=O)c1cc(C)n(Cc2cccs2)c1C	nt	-0.9	nt	38.8*	50.9*	24.4
Cc1cccc(C(=O)Nc2ccc(C(=O)/C=C/c3cccnc3)cc2)c1	nt	-0.3	nt	31.1*	31.9*	7.1
COc1cccc(CN2C(=O)c3cccc(N)c3C2=O)c1	nt	1.9	nt	31.4*	7.7	12.3
CCOC(=O)C1(C)NC(c2ccco2)C2C(=O)N(c3ccc(C)cc3)C(=O)C21 (stereo not given)	-8.8	-2.2	1.0	2.0	nt	nt
CC(=O)/C=C/n1c(=S)oc2ccccc21	nt	-1.7	nt	42.2*	77.1*	64.5*
NC(=O)C1CCN(C2=C(Cl)C(=O)c3ccccc3C2=O)CC1	-6.8	0.1	45.1	34.2*	49.8*	36.5*
N#Cc1cc(Oc2cccc3cccnc23)c(-n2nnc3ccccc32)cc1C#N	-5.8	-5.8	-1.7	39.3*	18.4	13.5
COc1ccc(NC(=O)c2cc(S(=O)(=O)N(C)C)ccc2N2CCCC2)cc1Cl	nt	-1.1	nt	28.3*	2.3	-0.2
NC(=O)c1c(-c2ccc(Cl)cc2Cl)csc1NC(=O)Cc1ccccc1	nt	0.5	nt	34.3*	31.1*	16.8
O=C(Nc1ccc2nc(-c3cccnc3)[nH]c2c1)C1CCCCC1	1.1	-0.7	-11.5	12.3	nt	nt
CCCNC(=O)c1ccc2c(c1)ncn2-c1ccccc1OC	nt	-1.2	nt	27.9*	13.5	4.7
CCCCN(C)CC(O)Cn1cc(/C=C/C(=O)c2cccs2)c2ccccc21 (stereo not given)	nt	1.2	nt	50.1*	29.4*	43.1*
Cc1cc(C(=O)CSc2nnc(-c3cccs3)o2)c(C)n1-c1ccccc1	nt	-0.2	nt	-5.2	nt	nt
COc1ccc(OC)c(C2=NOC(C(=O)NCc3ccco3)C2)c1 (stereo not given)	-1.3	-1.0	-22.9	6.1	nt	nt
COC(=O)c1c(NC(=O)CSc2nnc3ccccn23)sc2c1CCC2	nt	-0.5	nt	3.3	nt	nt
Nc1nnc(-c2cc3ccccc3oc2=O)s1	-7.8	-3.2	7.3	17.2	nt	nt
O=C(Cn1cc(C(F)(F)F)cc(Cl)c1=O)NCCc1ccccc1	nt	-1.5	nt	13.6	nt	nt
COc1cc(-c2nnc(COC(=O)CSc3cc(C)c4ccccc4n3)o2)cc(OC)c1OC	0.0	-0.9	-17.2	3.9	nt	nt
CC(=O)N1CCc2cc(S(=O)(=O)NC(Cc3ccccc3)C(=O)Nc3cc(C)ccn3)ccc21 (stereo not given)	-7.0	-2.1	-2.5	28.6*	3.1	3.0
COC(=O)c1ccc(COC(=O)c2[nH]c(C)c(C(C)=O)c2C)o1	-1.8	-0.3	28.6	27.4*	29.9*	2.1
Cc1ccc(C)c(NC(=O)CN(C)C(=O)COc2ncnc3sccc23)c1	nt	-2.2	nt	-1.4	nt	nt
Cc1nn2cc(-c3ccc(-c4ccccc4)cc3)nc2s1	-7.5	-1.8	8.2	-29.9	nt	nt
SMILES	S1P2 agonist	GALR2 agonist	S1P2 antag	GALR2 blocker	GALR2 ant conf	BLA inh counter
CCc1ccc2[nH]c(=O)c(CN(CCN(C)C)C(=O)Nc3ccccc3)cc2c1	-0.1	-1.6	9.1	27.4*	4.3	2.1
O=C1c2cccc3c([N+](=O)[O-])ccc(c23)C(=O)N1c1nccs1	-10.1	1.5	50.8*	49.5*	55.3*	34.6*
Cc1c(C(=O)Nc2ccc3c(c2)OCCO3)sc2nc(-c3ccccc3)cn12	-4.5	0.8	32.4	8.5	nt	nt
CCc1nc(NCCC(C)C)c(C#N)c2c1CCCC2	-4.6	-1.2	-17.8	9.6	nt	nt
O=C(Cc1ccccc1)Nc1scc(-c2ccccc2)c1C(=O)N1CCOCC1	-9.7	-3.9	14.9	1.9	nt	nt
CC(NC(=O)CCSc1nc(-c2ccc3c(c2)OCO3)cc(C(F)(F)F)n1)c1ccccc1 (stereo not given)	-6.3	1.6	-10.9	-4.0	nt	nt
O=C(NCCCCNC(=O)c1ccco1)c1ccco1	-6.7	-1.5	5.7	1.7	nt	nt
Cc1cccc2c(=O)c(C(=O)NCCCN3CCOCC3)c[nH]c12	0.0	-1.1	-5.1	5.8	nt	nt
CC1(C)OC(C)(C)/C(=C/Nc2ccccc2)C1=O	nt	-0.5	nt	-4.5	nt	nt
Cc1cccc(NC(=O)CSc2ncnc3c2oc2ccccc23)c1	-3.3	-1.6	-32.6	6.5	nt	nt
COc1cc(Nc2cc(C)nc3ncnn23)cc(OC)c1	nt	-2.0	nt	30.2*	3.8	5.5
O=C(CSCc1nc2ccccc2[nH]1)N1CCN(c2ccc(F)cc2)CC1	-12.9	-3.2	9.9	30.1*	22.9	11.4
Cc1nnc(SCC(=O)Nc2cccc(S(=O)(=O)N(C)c3ccccc3)c2)s1	nt	-0.5	nt	32.0*	35.1*	8.8
Cc1c(C(=O)Nc2cccc(Cl)c2)c2ccccn2c1CCc1ccncc1	nt	-2.1	nt	32.9*	15.3	14.7
COc1ccc(S(=O)(=O)Nc2ccccc2-c2nnn(CC(=O)Nc3ccccc3OC)n2)cc1	nt	-1.3	nt	28.4*	23.2	10.5
COc1cc(OC)nc(-n2ncc(Br)c(Br)c2=O)n1	nt	-2.3	nt	102.8*	102.7*	105.1*
COc1ccc(OC)c(NC=C2C(=O)OC3(CCCCC3)OC2=O)c1	-3.4	-0.5	-12.6	49.9*	4.9	5.5
COc1ccc(CS(=O)(=O)/C(Cl)=C(/Cl)C(=O)Nc2ccc(OC)nc2)cc1	-14.0	-4.4	94.7*	92.5*	91.8*	91.9*
Cc1ccc(S(=O)(=O)N(C)CCCC(=O)Nc2cccc3ccccc23)cc1	nt	-1.2	nt	-16.1	nt	nt
Cc1ccc(CNC(=O)c2cnccn2)cc1	nt	0.5	nt	2.1	nt	nt
COc1cccc(-c2nnc3n2N=C(c2cc(OC)ccc2OC)CS3)c1	9.8	-0.7	-20.7	2.0	nt	nt
c1ccc2c(c1)OCC(CNc1ncnc3sccc13)O2 (stereo not given)	nt	0.0	nt	42.3*	54.2*	11.3
COc1ccc(CCNc2ncnc3c2oc2ccccc23)cc1OC	-5.0	-0.6	67.2*	27.5*	38.1*	-0.8
COc1cc(C(=O)NC(=S)Nc2ccc([N+](=O)[O-])cc2C)cc(OC)c1OC	nt	-1.1	nt	49.5*	7.2	3.9
Oc1ccc(Br)cc1C=Nc1ccc2c3c(cccc13)CC2	nt	0.2	nt	1.3	nt	nt
SMILES	S1P2 agonist	GALR2 agonist	S1P2 antag	GALR2 blocker	GALR2 ant conf	BLA inh counter
Cc1ccnc(N2C(=O)c3cccc4c([N+](=O)[O-])ccc(c34)C2=O)c1	2.3	2.5	51.7*	35.5*	42.3*	40.4*
CC(C)Nc1ncnc2ccc(Br)cc12	nt	-2.1	nt	38.2*	35.9*	20.9
Cc1ccc2[nH]c3c(N4CCc5ccccc5C4)ncnc3c2c1	-9.1	-0.8	82.9*	53.7*	51.5*	16.1
Cn1cnnc1SCc1ccc(C(=O)O)cc1	-5.3	-1.2	-5.7	0.7	nt	nt
Cc1cc(C(=O)COC(=O)c2ccccc2O)c(C)n1Cc1cccs1	-0.3	-3.0	-11.1	-0.9	nt	nt
CNc1c([N+](=O)[O-])ncn1C	-2.3	-3.8	-5.2	2.4	nt	nt
O=C(O)CCS(=O)(=O)c1nc(-c2cccs2)cc(C(F)(F)F)n1	-1.5	-2.0	11.6	2.8	nt	nt
O=C(CCCn1c(=S)[nH]c2cc3c(cc2c1=O)OCO3)N1CCc2ccccc2C1	-2.5	-4.0	1.9	27.8*	7.0	4.6
